Test results taken from PubChem BioAssay (EPA / NIEHS).
Where “and” joins values, the source holds several entries; their conditions need not be identical. Identical values can stand only once. Inconclusive results are not listed. Calls of active or inactive are those of the source. Rule for the calls: active = hit-call score of the fitted dose curve at least 0.9, where 1 is the maximum; inconclusive = response in the unintended direction; inactive = score below 0.9.

Biological target: chicken Estrogen Receptor (ESR1), ESR1 (gene 396099) (UniProt P06212)
Sequence (P06212 whole entry, looked up): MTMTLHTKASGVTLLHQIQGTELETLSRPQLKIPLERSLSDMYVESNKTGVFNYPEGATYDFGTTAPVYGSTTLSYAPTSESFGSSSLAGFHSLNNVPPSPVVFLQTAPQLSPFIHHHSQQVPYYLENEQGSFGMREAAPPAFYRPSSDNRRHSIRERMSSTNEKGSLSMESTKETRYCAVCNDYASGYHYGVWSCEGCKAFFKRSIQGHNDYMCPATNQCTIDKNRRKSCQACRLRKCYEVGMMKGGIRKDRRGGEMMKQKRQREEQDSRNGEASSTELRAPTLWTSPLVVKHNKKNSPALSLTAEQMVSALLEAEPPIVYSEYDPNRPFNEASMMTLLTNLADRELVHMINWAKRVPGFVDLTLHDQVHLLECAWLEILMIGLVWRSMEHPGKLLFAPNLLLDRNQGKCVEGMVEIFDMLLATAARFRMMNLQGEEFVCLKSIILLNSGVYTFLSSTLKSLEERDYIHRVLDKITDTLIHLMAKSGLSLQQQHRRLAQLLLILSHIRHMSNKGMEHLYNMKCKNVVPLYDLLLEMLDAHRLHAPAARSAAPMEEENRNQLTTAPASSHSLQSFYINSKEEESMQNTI
Test: ATG_chERa_XSP1: Attagene TRANS-FACTORIAL Multi-Species (XSP1) HepG2 Assay for chicken Estrogen Receptor (ESR1) (AID 2283779)
How it was run: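 Gain-of-signal reporter transcription, relative to DMSO, was scored in transiently transfected HepG2 cells after a 24 h dose. Fluorescence intensity of amplified, digested reporter cDNA fragments served as the endpoint.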
For `CC(C)(C)c1cc(O)ccc1O`, the AC50 was 8.92 µM (active). With `CC1(C)CCC(Cc2ccc(Cl)cc2)C1(O)Cn1cncn1` (stereo not given) the AC50 was 1.35 µM (active). With `O=C1C2(Cl)C3(Cl)C4(Cl)C(Cl)(Cl)C5(Cl)C3(Cl)C1(Cl)C5(Cl)C24Cl` (stereo not given) the AC50 was 0.0284 µM (active). For `CC(C)(C)CC(C)(C)c1ccc(O)cc1`, the AC50 was 2.21 µM (active). With `C[C@]12CCC(=O)C[C@@H]1CC[C@@H]1[C@@H]2CC[C@]2(C)[C@@H](O)CC[C@@H]12` the outcome was “inactive”. With `COP(=O)(OC)O/C(=C\Cl)c1cc(Cl)c(Cl)cc1Cl` the outcome was “inactive”. For `CC12CC1(C)C(=O)N(c1cc(Cl)cc(Cl)c1)C2=O` (stereo not given), the AC50 was 100 µM (active).

Biological target: Estrogen receptor (Homo sapiens) (UniProt P03372)
Sequence (P03372 whole entry, looked up): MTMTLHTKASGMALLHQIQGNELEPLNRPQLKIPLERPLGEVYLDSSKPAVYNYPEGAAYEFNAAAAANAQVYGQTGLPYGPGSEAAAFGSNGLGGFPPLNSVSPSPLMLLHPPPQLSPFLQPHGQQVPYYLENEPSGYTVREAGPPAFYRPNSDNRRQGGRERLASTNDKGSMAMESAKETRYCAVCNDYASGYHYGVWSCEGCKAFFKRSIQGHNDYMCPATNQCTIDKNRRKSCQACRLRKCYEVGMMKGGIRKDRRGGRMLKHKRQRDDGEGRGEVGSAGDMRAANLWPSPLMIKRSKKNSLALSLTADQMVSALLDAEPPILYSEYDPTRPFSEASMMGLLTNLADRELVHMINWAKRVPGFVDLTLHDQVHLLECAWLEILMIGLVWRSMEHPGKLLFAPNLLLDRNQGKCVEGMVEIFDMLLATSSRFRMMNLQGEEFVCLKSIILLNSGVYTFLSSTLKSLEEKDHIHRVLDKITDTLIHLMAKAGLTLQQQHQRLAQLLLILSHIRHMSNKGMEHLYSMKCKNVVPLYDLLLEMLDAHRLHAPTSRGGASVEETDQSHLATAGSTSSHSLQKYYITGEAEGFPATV
Test: ATG_hERa_XSP1: Attagene TRANS-FACTORIAL Multi-Species (XSP1) HepG2 Assay for human Estrogen Receptor (ESR1) (AID 2283780)
How it was run: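 Reporter transcripts from multiplexed GAL4-UAS units driven by NR-Gal4 chimeras in transiently transfected HepG2 were measured by RT-PCR with capillary electrophoresis 24 h post-dose, with 3 nM 6-alpha-fluorotestosterone present; gain-of-signal relative to DMSO.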
With `CC(C)(C)c1cc(O)ccc1O` the AC50 was 8.75 µM (active). For `CC1(C)CCC(Cc2ccc(Cl)cc2)C1(O)Cn1cncn1` (stereo not given), the AC50 was 5.17 µM (active). With `COP(=O)(OC)O/C(=C\Cl)c1cc(Cl)c(Cl)cc1Cl` the outcome was “inactive”.

Tested on: turtle Estrogen Receptor (ESR1), gene 101933533
Test: ATG_trERa_XSP1: Attagene TRANS-FACTORIAL Multi-Species (XSP1) HepG2 Assay for turtle Estrogen Receptor (ESR1) (AID 2283781)
How it was run: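 Cell-based chimeric NR-Gal4 transactivation; HepG2; 24 h dosing; mRNA reporter detected by RT-PCR and capillary electrophoresis fluorescence.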
With `CC(C)(C)c1cc(O)ccc1O` the AC50 was 8.26 µM (active). For `CC1(C)CCC(Cc2ccc(Cl)cc2)C1(O)Cn1cncn1` (stereo not given), the outcome was “inactive”. With `O=C1C2(Cl)C3(Cl)C4(Cl)C(Cl)(Cl)C5(Cl)C3(Cl)C1(Cl)C5(Cl)C24Cl` (stereo not given) the AC50 was 0.383 µM (active). In the case of `CC(C)(C)CC(C)(C)c1ccc(O)cc1`, the AC50 is reported as 2.15 µM (active). For `C[C@]12CCC(=O)C[C@@H]1CC[C@@H]1[C@@H]2CC[C@]2(C)[C@@H](O)CC[C@@H]12`, the outcome was “inactive”. For `CC12CC1(C)C(=O)N(c1cc(Cl)cc(Cl)c1)C2=O` (stereo not given), the AC50 was 30.9 µM (active).

Tested on: not listed separately
Test: ACEA_ER_AUC_viability: ACEA Biosciences xCELLigence Real-Time Cell Analysis on Estrogen Receptor Agonism for Viability (AID 2283782);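 note: hit means loss of impedance signal meaning reduced cell growth or viability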
How it was run: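 Continuous-exposure impedance cell analysis uses T-47D cells in charcoal-stripped serum, eight 1:4 dilutions topping at 100 uM final, biological duplicate. Area under the growth curve at 80 h is fitted against DMSO baseline.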
With `CC(C)(C)c1cc(O)ccc1O` the AC50 was 9.53 µM (active). In the case of `CC1(C)CCC(Cc2ccc(Cl)cc2)C1(O)Cn1cncn1` (stereo not given), the AC50 is reported as 74.5 µM (active). With `NC(=O)O` the outcome was “inactive”. With `CCOC(=O)Nc1cccc(OC(=O)Nc2ccccc2)c1` the outcome was “inactive”. In the case of `COP(=S)(OC)Oc1ccc(S(=O)(=O)N(C)C)cc1`, the outcome is reported as “inactive”. For `CC(C)=C[C@@H]1[C@@H](C(=O)OCc2coc(Cc3ccccc3)c2)C1(C)C`, the outcome was “inactive”. For `Nc1cccc2ccccc12`, the AC50 was 80.2 µM (active). In the case of `COP(=S)(OC)Oc1c(Cl)cc(C)cc1Cl`, the outcome is reported as “inactive”. For `CN(C)N=O`, the outcome was “inactive”. With `C(=NC1CCCCC1)=NC1CCCCC1` the AC50 was 28.6 µM (active). In the case of `O=C1C2(Cl)C3(Cl)C4(Cl)C(Cl)(Cl)C5(Cl)C3(Cl)C1(Cl)C5(Cl)C24Cl` (stereo not given), the AC50 is reported as 10.4 µM (active) and 7.76 µM (active) and 8.91 µM (active). With `CN(CCCC(=O)c1cccnc1)N=O` the outcome was “inactive”. In the case of `CCCCCCCCc1ccc(O)cc1`, the AC50 is reported as 24.4 µM (active). For `CCN(CC)C(=O)Cl`, the outcome was “inactive”. For `C=C(C)C#N`, the outcome was “inactive”. In the case of `CC(C)(C)CC(C)(C)c1ccc(O)cc1`, the AC50 is reported as 21.2 µM (active) and 21.4 µM (active) and 21.5 µM (active). With `CC(C)c1ccc(CO)cc1` the outcome was “inactive”. With `O=[N+]([O-])c1c(Cl)c(Cl)cc(Cl)c1Cl` the outcome was “inactive”. With `CC1CN1P(=O)(N1CC1C)N1CC1C` (stereo not given) the AC50 was 64.1 µM (active). For `COP(=S)(OC)Oc1cc(Cl)c(Cl)cc1Cl`, the AC50 was 88 µM (active). In the case of `O=C(CCl)CCl`, the AC50 is reported as 62.7 µM (active). In the case of `COc1ccc(C(O)(c2cncnc2)C2CC2)cc1` (stereo not given), the AC50 is reported as 67.6 µM (active). With `CCOC(=O)CP(=O)(OCC)OCC` the AC50 was 36.8 µM (active). With `O=P(O)(O)c1ccccc1` the outcome was “inactive”. With `COP(=O)(OC)O/C(=C\Cl)c1cc(Cl)c(Cl)cc1Cl` the AC50 was 58.1 µM (active). For `C=CC(=O)N(C)C`, the AC50 was 50 µM (active). With `CC(=[OH+])/C=C(/C)[O-].CC(=[OH+])/C=C(/C)[O-].CC(=[OH+])/C=C(/C)[O-].[Al]` the AC50 was 72.6 µM (active). For `ClCc1cccnc1`, the AC50 was 50 µM (active). With `CC12CC1(C)C(=O)N(c1cc(Cl)cc(Cl)c1)C2=O` (stereo not given) the outcome was “inactive”.
